Measured potencies and affinities stand elsewhere. The source made the active and inactive calls.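 The calls were made as follows: active = compounds lowering signal whose fitted half-maximal concentration is at most twice the top tested dose; inconclusive = flat curve with 30 to 70% inhibition, or poor fit; inactive = the rest.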
molecular target: Dual specificity protein kinase CLK1 (Homo sapiens) (UniProt P49759); assay: CLK1 kinase inhibitors, off-target check, dose response, selectivity assay for Dyrk1A inhibitor project, biochemical, cherry-picked samples (AID 588811); conditions: recombinant CLK1, ADP-Glo luminescence, 2 h; series mostly up to 12 µM; activity change, negative = inhibition: at the top concentration
Sequence (P49759 whole entry, looked up): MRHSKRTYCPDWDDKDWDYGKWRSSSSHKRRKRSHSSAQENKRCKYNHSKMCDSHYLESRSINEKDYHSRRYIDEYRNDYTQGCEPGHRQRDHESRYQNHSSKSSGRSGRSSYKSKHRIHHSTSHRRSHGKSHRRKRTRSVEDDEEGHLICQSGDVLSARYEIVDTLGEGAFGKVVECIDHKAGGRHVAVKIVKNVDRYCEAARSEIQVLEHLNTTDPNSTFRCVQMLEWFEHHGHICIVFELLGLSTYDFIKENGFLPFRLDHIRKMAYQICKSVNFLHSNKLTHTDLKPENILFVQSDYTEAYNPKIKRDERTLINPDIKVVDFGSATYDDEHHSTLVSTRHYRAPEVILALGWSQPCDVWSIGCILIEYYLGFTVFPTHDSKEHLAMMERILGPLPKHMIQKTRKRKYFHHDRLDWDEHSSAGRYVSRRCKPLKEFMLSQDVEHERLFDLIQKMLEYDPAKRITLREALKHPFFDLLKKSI

Activity change, negative = inhibition, inactive:
N#CCSc1nc(Nc2ccc3c(c2)OCO3)c2ccccc2n1 -4.57%, COCCNC(=O)c1ccc2c(c1)nc(C)n2-c1cccc(F)c1 -16.5%, Cc1ccnc(NC(=O)c2cccc(S(=O)(=O)N3CCN(c4ccccc4)CC3)c2)c1 -5.91%, Clc1ccc(CNc2cc(-c3ccc4c(c3)OCO4)ncn2)cc1 -23.3%, CCCC(=O)Nc1nc(-c2ccc3c(c2)OCCO3)cs1 -24.5%, Cc1noc(NS(=O)(=O)c2ccc(NC(=O)c3oc4ccc(F)cc4c3C)cc2)c1C -34%, Clc1ccc(CNc2nccc(-c3ccc4cn[nH]c4c3)n2)cc1Cl -19.6%, Fc1cccc(Nc2nc(-c3ccncc3)nc3ccccc23)c1 -43.5%, COc1cccc(Nc2nc(NCCO)c3ccccc3n2)c1 -8.29% [at 1.35 µM], CC(=O)Nc1cccc(NC(=O)c2cc3ccccc3o2)c1 -17%, O=C(NCc1ccco1)c1sc2ccccc2c1Cl -12.3%, COc1cccc(-c2sc3ccccc3c2-c2ccc(OCCN3CCCC3)cc2)c1 -9.56%, Clc1cc(Cl)cc(CNc2cc(-c3ccc4c(c3)OCO4)ncn2)c1 -20%, Clc1ccccc1-c1ccc2ncnc(NCc3ccc4c(c3)OCO4)c2c1 -3.63%, Cc1c(-c2ccnc(NCc3ccc(Cl)cc3)n2)sc(=O)n1C -45%, COc1ccc2c(Cl)c(C(=O)NCc3ccco3)sc2c1 -35.8%, N#Cc1c(C(F)(F)F)cc(-c2cccc(Cl)c2)[nH]c1=O -15.6%
